The nature of test [1]: qHTS assay for small molecules that induce genotoxicity in human embryonic kidney cells expressing luciferase-tagged ATAD5 (AID 651632). Note: nearly all actives have a fitted effect of over 15% in size. The essentials:
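Cells were seeded at 2,000 per well, dosed with compound, and incubated 16 hr at 37C in 5% CO2. Luciferase activity was then quantified after a 30 min room-temperature incubation with Amplite.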

A short description of test [2]: qHTS assay for small molecule agonists of the p53 signaling pathway - cell viability (AID 651633; calls by dose curve; note: nearly all actives have a fitted effect of over 30% in size; note: potency is the fitted concentration of half-maximal effect). The method in brief: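 p53RE-bla cells, seeded at 4,000 per well and rested 5 h at 37 C/5% CO2, received compounds in DMSO for 16 h at 37 C. CellTiter-Glo was then added, and luminescence was read after 30 min at room temperature to gauge cytotoxicity.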
A general note: Quantitative high-throughput screening tests each substance at several concentrations.

The nature of test [3]: qHTS assay for small molecules that induce genotoxicity in human embryonic kidney cells expressing luciferase-tagged ATAD5 - cell viability (AID 651634; calls by dose curve; note: nearly all actives have a fitted effect of over 25% in size; note: potency is the fitted concentration of half-maximal effect). The method in brief:
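Cells (HEK293T, luciferase-tagged ATAD5) are seeded at 2,000 per well, dosed with compound or DMSO vehicle, and incubated 15.5 hr at 37C and 5% CO2. CellTiter-Fluor is added for 30 min before fluorescence is measured.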

A short description of test [4]: qHTS assay for small molecule disruptors of the mitochondrial membrane potential (AID 720635). Note: potency is the fitted concentration of half-maximal effect. The essentials:
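HepG2 cells (2,000/well) attached overnight at 37C, then took compound for 1 hr at 37C, 5% CO2. Mito-MPS dye was added for 30 min; fluorescence was read at 490/535 nm (monomers) and 540/590 nm (aggregates).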

The nature of test [5]: qHTS assay to test for compound auto fluorescence at 535 nm (green) in HepG2 cells (AID 720675).
A short description of test [6]: qHTS assay to test for compound auto fluorescence at 460 nm (blue) in HEK293 cells (AID 720678). The essentials: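 HEK293 cells (2,000 per well, medium with 10% dialyzed FBS) attached for 4-5 hr at 37C, then received compound and stood overnight at 37C, 5% CO2. Blue fluorescence was read at Ex/Em 405/460 nm and expressed relative to triamterene.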
Test [7] is described as follows: qHTS assay to test for compound auto fluorescence at 590 nm (red) in HEK293 cells (AID 720679). The essentials: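 HEK293 cells (2,000/well, medium with 10% dialyzed FBS) attached for 4-5 hr at 37C, received 23 nL compound and were incubated overnight at 37C, 5% CO2. Red fluorescence was then read at 540/590nm Ex/Em, referenced to Rose Bengal sodium.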
Test [8] can be described thus: qHTS assay to test for compound auto fluorescence at 535 nm (green) in HEK293 cells (AID 720680).
The nature of test [9]: qHTS assay to test for compound auto fluorescence at 460 nm (blue) in HEK293 cell free culture (AID 720681). The method in brief: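 Test compounds were pinned into cell-free culture medium (DMEM with 10% FBS) and fluorescence was read directly at Ex/Em 405/460 nm. Signals were expressed as fluorescence equivalents of triamterene, with DMSO vehicle as control.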
Test [10] in a line: qHTS assay to test for compound auto fluorescence at 535 nm (green) in HEK293 cell free culture (AID 720682). The method in brief: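 Measurement is a direct plate read of green fluorescence (485 nm in, 535 nm out) after compound addition to serum-supplemented DMEM lacking cells, with fluorescein used to express intensities.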
Test [11] can be described thus: qHTS assay to test for compound auto fluorescence at 590 nm (red) in HEK293 cell free culture (AID 720683). The method in brief: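 Tox21 10K library compounds were pinned into cell-free DMEM with 10% FBS and fluorescence was read at excitation 540 nm. Activity is expressed as Rose Bengal sodium equivalency.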
Test [12] is described as follows: qHTS assay to test for compound auto fluorescence at 590 nm (red) in HepG2 cell free culture (AID 720684). The essentials: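 Ex 540 / Em 590 nm read of compound in cell-free MEM (10% FBS). Rose Bengal sodium reference.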
Test [13] is described as follows: qHTS assay to test for compound auto fluorescence at 460 nm (blue) in HepG2 cell free culture (AID 720685). The essentials: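 Cell-free plates of MEM plus 10% FBS received 23 nL compound or DMSO vehicle; blue-channel (405/460 nm) intensity scored against triamterene as reference fluorophore.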
Test [14] can be described thus: qHTS assay to test for compound auto fluorescence at 535 nm (green) in HepG2 cell free culture (AID 720686).
The nature of test [15]: qHTS assay to test for compound auto fluorescence at 460 nm (blue) in HepG2 cells (AID 720687). The essentials:
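Cells (2,000/well in MEM with 10% FBS) attached overnight at 37 C, then were exposed to compound or DMSO for 1 hr at 37 C, 5% CO2. Fluorescence read at Ex/Em 405/460 nm, expressed as triamterene-equivalent signal.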

Test [16] can be described thus: qHTS assay for small molecule disruptors of the mitochondrial membrane potential - cell viability (AID 720634; calls by dose curve; note: nearly all actives have a fitted effect of over 20% in size; note: potency is the fitted concentration of half-maximal effect). The essentials:
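Cytotoxicity was measured by ATP quantitation in HepG2 wells that had first been treated with compound for 1 hr and stained with m-MPI dye; CellTiter-Glo incubation was 30 min at room temperature.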

A short description of test [17]: qHTS assay to test for compound auto fluorescence at 590 nm (red) in HepG2 cells (AID 720674). The essentials:
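Rose Bengal sodium served as the red fluorophore standard. HepG2 monolayers (overnight attachment, MEM with 10% FBS) were exposed to test compounds for 1 hr at 37 C and read at Ex 540/Em 590 nm.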

Test [18] deals with Glucocorticoid receptor (Homo sapiens) (UniProt P04150). The test can be described thus: qHTS assay to identify small molecule agonists of the glucocorticoid receptor (GR) signaling pathway (AID 720691; active = well fitted activation curve with a large enough effect in the signal ratio in the repeat runs, not every such curve was filed as active; the % refers to the signal ratio). Particulars: GR-bla HeLa, beta-lactamase reporter ratio, 18 h; activation: at 62.4 µM (top of the series). The essentials:
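Steps: seed GR-bla HeLa cells, incubate 4 h at 37 C/5% CO2; pin-transfer DMSO-dissolved compounds; incubate 18 h at 37 C; add LiveBLAzer B/G FRET substrate; after 2 h at room temperature, measure fluorescence.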

The target is the same in test [19]. The experiment in a line: qHTS assay to identify small molecule antagonists of the glucocorticoid receptor (GR) signaling pathway (AID 720692; active = well fitted inhibition curve with a large enough effect in the signal ratio in the repeat runs, not every such curve was filed as active; the % refers to the signal ratio). The essentials:
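Antagonism was scored as loss of dexamethasone-driven (5 nM final) reporter signal in HeLa cells bearing a glucocorticoid response element–beta-lactamase construct, after 18 h compound exposure at 37 C and 2 h FRET substrate loading.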

Values without a mark were called inactive. Results filed as inconclusive are left out. Activity calls are given as the source filed them. Unless noted, calls come from the whole dose curve; as a rule, active = well fitted curve in the direction sought with a large enough effect in the repeat runs; inconclusive = weak or mixed curves; inactive = no such curve, though single readings can be large; an effect the other way counts as inactive or inconclusive.
% is set by controls: 0 for no effect and ±100 for the full control effect.

Chain of Glucocorticoid receptor (Homo sapiens) (P04150 whole entry, looked up): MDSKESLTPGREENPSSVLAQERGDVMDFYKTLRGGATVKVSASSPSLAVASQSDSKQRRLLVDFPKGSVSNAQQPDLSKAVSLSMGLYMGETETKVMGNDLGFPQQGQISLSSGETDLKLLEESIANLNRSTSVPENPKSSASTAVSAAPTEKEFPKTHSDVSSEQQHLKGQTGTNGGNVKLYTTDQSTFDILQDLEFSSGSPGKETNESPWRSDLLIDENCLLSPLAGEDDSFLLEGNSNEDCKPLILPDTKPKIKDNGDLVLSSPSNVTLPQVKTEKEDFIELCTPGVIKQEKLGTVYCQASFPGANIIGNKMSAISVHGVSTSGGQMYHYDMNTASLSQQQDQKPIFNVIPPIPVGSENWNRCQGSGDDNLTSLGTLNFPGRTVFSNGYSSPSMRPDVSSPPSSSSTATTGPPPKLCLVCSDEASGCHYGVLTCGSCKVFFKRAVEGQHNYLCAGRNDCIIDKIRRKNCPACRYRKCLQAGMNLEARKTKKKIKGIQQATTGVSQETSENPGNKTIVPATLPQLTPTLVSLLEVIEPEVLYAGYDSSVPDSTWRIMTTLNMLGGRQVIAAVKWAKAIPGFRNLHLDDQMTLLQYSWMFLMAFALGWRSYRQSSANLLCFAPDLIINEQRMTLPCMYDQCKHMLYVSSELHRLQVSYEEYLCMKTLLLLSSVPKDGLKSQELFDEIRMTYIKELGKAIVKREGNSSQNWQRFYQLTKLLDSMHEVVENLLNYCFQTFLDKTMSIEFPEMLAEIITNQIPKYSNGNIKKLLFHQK

`Cc1oc(-c2ccccc2)nc1CCOc1ccc(C[C@H](Nc2ccccc2C(=O)c2ccccc2)C(=O)O)cc1`: the Potency entry in test [1], in test [5], in test [6], in test [7], in test [8] and in test [9] was “inactive” throughout. Also, the Potency entry in test [10], in [11], in test [12], in test [13], in test [14] and in [15] was “inactive” each time. Also, the Potency is 21.7 µM (active) in [2], 54.5 µM (active) in test [3] and 61.1 µM (active) in test [4].

With `Nc1ncnc2c1ncn2[C@@H]1O[C@H](COP(=O)(O)O)[C@@H](O)[C@H]1O`, the Potency result in [1], in test [2], in [3], in test [16], in test [17] and in [5] was “inactive” in each case. Moreover, the Potency result in test [6], in [7], in test [8], in [9], in test [10] and in test [11] was “inactive” in each case. In addition, the Potency result in [12], in test [13], in [14], in test [15] and in test [18] was “inactive” in each case.

Turning to `C[Si](C)(C)Cl`, the Potency result in [1], in [2], in [3], in [16], in test [17] and in test [5] was “inactive” each time. Further, the Potency entry in test [6], in test [8], in test [9], in test [10], in test [11] and in test [12] was “inactive” in each case. Besides, the Potency entry in test [13], in test [14], in test [15], in [18] and in test [19] was “inactive” each time.

`C=CC(=O)OCC(O)COc1ccccc1` (stereo not drawn): the Potency result in [1], in [16], in [17], in test [5], in [6] and in [7] was “inactive” each time. The Potency result in test [8], in test [9], in test [10], in test [11], in test [12] and in test [13] was “inactive” each time. Further, the Potency result in test [14] and in test [15] was “inactive” in each case. The Potency in test [2] is 54.5 µM (active).

As to `c1ccc(Sc2ccccc2)cc1`, the Potency result in [1], in test [2], in test [3], in test [17], in test [5] and in test [6] was “inactive” in each case. The Potency result in test [7], in test [8], in test [9], in test [10], in [11] and in test [12] was “inactive” each time. Besides, the Potency entry in test [13], in test [14] and in test [15] was “inactive” each time.

`CCN=C1C=CC(=C(c2ccc(N(CC)CC)cc2)c2ccc(N(CC)CC)cc2)c2ccccc21`: the Potency entry in [1], in test [5], in [6], in test [7], in [8] and in test [9] was “inactive” in each case. Further, the Potency entry in test [10], in [11], in test [12], in [13], in [14] and in [15] was “inactive” each time. The Potency in test [2] was 30.5 µM (active); in test [3], 34.2 µM (active); in [4], 0.0076 µM (active).

With `COC(=O)CC(C)CCC=C(C)C` (stereo not drawn), the Potency entry in test [1], in test [2], in [3], in test [4], in test [17] and in test [5] was “inactive” throughout. For the same compound, the Potency result in [6], in test [7], in [8], in [9], in test [10] and in test [11] was “inactive” throughout. Also, the Potency result in test [12], in [13], in test [14], in test [15], in [18] and in test [19] was “inactive” each time.

Regarding `O=C1NCN(c2ccccc2)C12CCN(CCCC(c1ccc(F)cc1)c1ccc(F)cc1)CC2`, the Potency result in test [1], in test [17], in [5], in test [6], in test [8] and in test [9] was “inactive” each time. Besides, the Potency result in test [10], in [11], in [12], in test [13], in test [14] and in [15] was “inactive” in each case. In addition, the Potency in test [2] was 26.6 µM (active); in test [3], 26.6 µM (active); in test [16], 21.1 µM (active); in test [4] it was 19.7 µM (active).

For the compound `Cc1cccc(C)c1NC(=O)CN1CCN(CCCC(c2ccc(F)cc2)c2ccc(F)cc2)CC1`, the Potency entry in [1], in [2] and in test [3] was “inactive” each time. For the same compound, the values for the fluorescence, % of fluorescein control in test [5] and in [14] were 0.0022% [at 18.6 µM] and 0.0052% [at 18.6 µM], respectively. Moreover, in test [6], the fluorescence, % of triamterene was 0.0374% [at 18.6 µM]. Moreover, in [8], the fluorescence, % of fluorescein is 0.0034% [at 18.6 µM]. The fluorescence, % of fluorescent control in test [9] was -0.178% [at 18.6 µM]; in test [11], -0.297% [at 18.6 µM]; in test [13], -0.0263% [at 18.6 µM]; in test [15], -0.0418% [at 18.6 µM]. The activity change in test [10] is 0.0074% [at 18.6 µM, stronger effect = higher value]. Also, in [12], the fluorescence, % of Rose Bengal was -0.0617% [at 18.6 µM].

On to `CN(Cc1cc(Br)cc(Br)c1N)C1CCCCC1`, for which the Potency result in test [1], in [3], in test [5], in [6], in [7] and in [8] was “inactive” throughout. The Potency result in test [9], in [10], in test [11], in [12], in test [13] and in test [14] was “inactive” throughout. Also, the Potency result in [15], in test [18] and in [19] was “inactive” each time. The Potency in test [2] is 29.8 µM (active); in test [4], 26.6 µM (active).
